High-throughput results: PubChem, Broad Institute
A selection: hits, their analogues and other compounds. The true share with any hit is near 3.7%.
MLL AF4-AF9 inh = inhibitors of AF4 peptide binding to AF9, primary screen, biochemical, AlphaScreen, biotin-AF4 peptide, FLAG-AF9, single point | Protein AF-9 (Homo sapiens), P42568 | inhibition, % at 10 µM | 350,000 tested, 0.47% active | AID 651704, 2012;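 active means every replicate reaching a set inhibition limit, whatever the replicate mean, cut at about 25% in these data; inconclusive means mean inhibition reaches that limit but some replicates miss it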;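 further: 0% = plate neutral control median and 100% = total signal loss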
Target sequence (P42568 whole entry, looked up): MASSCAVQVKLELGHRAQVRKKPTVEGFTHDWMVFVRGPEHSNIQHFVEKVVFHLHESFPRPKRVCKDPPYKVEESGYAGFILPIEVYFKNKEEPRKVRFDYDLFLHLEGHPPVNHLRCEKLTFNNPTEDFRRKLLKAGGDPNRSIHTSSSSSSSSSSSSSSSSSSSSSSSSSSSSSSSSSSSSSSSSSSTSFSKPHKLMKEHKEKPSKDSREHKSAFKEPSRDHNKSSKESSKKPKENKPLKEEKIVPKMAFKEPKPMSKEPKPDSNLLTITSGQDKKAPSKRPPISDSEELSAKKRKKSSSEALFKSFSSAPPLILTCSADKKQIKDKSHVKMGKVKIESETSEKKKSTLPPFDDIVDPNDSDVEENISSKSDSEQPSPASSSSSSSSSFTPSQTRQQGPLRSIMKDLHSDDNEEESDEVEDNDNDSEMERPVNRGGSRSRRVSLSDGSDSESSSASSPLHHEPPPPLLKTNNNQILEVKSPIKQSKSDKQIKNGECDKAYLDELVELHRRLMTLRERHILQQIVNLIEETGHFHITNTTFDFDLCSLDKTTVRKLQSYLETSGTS
esBAF inh = Bmi1 luciferase reporter increase in mESCs, primary screen, esBAF inhibitor project, mouse ES cells, Bmi1 luciferase knock-in, single point. 24 h; 100% = twice the neutral-well signal. reporter increase, % at 12.5 µM. 350,000 tested, 2% active. AID 602393, 2012; in the data active means activation above about 40%; inconclusive means no clear call, values can overlap the other calls;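 further: 0% = median of the plate's neutral control wells and 100% = double that signal; a rise in the Bmi1 reporter signal indicates esBAF inhibition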
Ecoli rRNA inh = reduced GFP signal of wild-type E. coli, primary screen, bacterial rRNA inhibitor project, GFP/RFP fluorescence, OD600, single point. GFP signal change (wild-type ribosome), % (no concentration beside the values). 350,000 tested, 1.6% active. E. coli WT GFP vs humanized-ribosome RFP mutants, 24 h; active compounds read low; DMSO median 0, no signal -100;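 active means significant combined selectivity score with lowered wild-type GFP, culture density cut under 30%, mutant RFP and density less affected; inactive means any of these conditions unmet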
Wnt act = Wnt/beta-catenin pathway activators, primary screen, cell-based, plate reader, single point; AID 743398, 2014; activation, % at 9.35 µM; 300,000 tested, 1.2% active; Wnt/beta-catenin reporter cell assay, activator; in the data active means activation above about 30%, passing the limit was not always enough; inconclusive means no clear call, values can overlap the other calls;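 further: 0% = neutral control wells and 100% = positive control wells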
MITF TRPM1 HTS = activators of MITF-driven TRPM1 promoter reporter, primary screen, cell-based, SK-MEL-5, luciferase, single point; SK-MEL-5 TRPM1-promoter luciferase, 24 h; % of positive control, neutral wells = 0; activation, % at 12.5 µM; 300,000 tested, 0.75% active;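 active means mean activation of at least 80% with every replicate also reaching 80%; inconclusive means mean reaches 80% but some replicate falls short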;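 further: 0% = neutral control wells and 100% = parthenolide positive control wells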
* = called active by the depositor; ? = inconclusive; nt = no result given.

SMILES	MLL AF4-AF9 inh	esBAF inh	Ecoli rRNA inh	Wnt act	MITF TRPM1 HTS
CCOc1ccc(-c2nc(-c3cccs3)c(CC(=O)O)s2)cc1OC	-4.9	10.2	-19.4*	2.3	8.2
CS(=O)(=O)N1CC2(C1)[C@@H](c1ccccc1)[C@@H](CO)N2C(=O)c1ccccc1	-3.5	nt	2.7	nt	nt
COc1cccc(-c2ccc3c(c2)[C@H]2[C@H](CCN2C(=O)c2ccccc2F)[C@@H](CO)N3C)c1	nt	5.9	-9.8	nt	nt
COc1ccc(-n2cc(-c3ccccc3)[n+]3c2CCCCC3)cc1	-0.2	nt	-30.1*	-18.6	-42.2
O=C(NNC(=O)c1cccc2ccccc12)c1cccc(Br)c1	0.7	10.6	-21.9*	-2.0	18.3
O=C(CSc1ccc(Cl)cc1)N1CCOCC1	nt	10.3	nt	4.9	21.6
Fc1ccc(Br)cc1/C=N/N1CCN(c2ccccc2)CC1	15.5	10.1	-4.8	18.2	nt
S=C(c1ccc(-c2ccc(Cl)c(Cl)c2)o1)N1CCOCC1	nt	44.9*	nt	nt	113.5*
Cc1cccc(NNC(=O)C(=O)NNc2cccc(C)c2)c1	-1.4	nt	8.5	-1.3	nt
CC1(C)CCC(=O)N2CC[C@H]3C[C@H](OC(=O)Nc4ccc5c(c4)OCO5)C[C@@H]1[C@H]32	-24.6	37.9	-15.2	14.3	104.1*
Cc1ccc(NC(=O)CCC(=O)c2cccs2)c(Br)c1	-1.8	nt	-2.5	23.1	86.2*
O=C(Nc1cccc(Cl)c1)c1ccc(S(=O)(=O)NCC2CCCO2)cc1 (stereo not drawn)	-2.4	1.7	-21.4*	0.3	-2.6
Cc1ccc(-c2n[nH]c(=S)n2/N=C/c2cccs2)cc1	-6.0	-3.1	-33.2*	0.3	0.3
Cn1c(=O)c2c(ncn2CC(=O)Nc2nnc(Cc3ccccc3)s2)n(C)c1=O	nt	-10.4	nt	0.6	-4.5
c1ccc2sc(SCSc3nc4ccccc4s3)nc2c1	-3.1	20.4	4.5	8.4	20.2
NC(=O)c1ccccc1N/C=C/C(=O)c1ccccc1	nt	-12.9	2.3	48.4*	nt
COc1ccc(C2CC(=O)Oc3cc(C)c(Cl)cc32)cc1 (stereo not drawn)	-0.2	3.8	-43.5	-2.2	-6.7
Cc1ccc(NC(=O)c2ccc(OC(=O)c3ccco3)cc2)cc1	2.1	53.9*	0.8	20.1	120.5*
CCCC(C)C(=O)Nc1ccc(S(N)(=O)=O)cc1 (stereo not drawn)	-0.2	-2.9	4.5	-0.1	0.1
COC(=O)N/N=C/c1cc(Cl)cc(Cl)c1OCc1ccccc1F	nt	nt	nt	nt	6.1
Cc1cc(C)n2nc(N)c(N=Nc3ccccc3)c2n1	nt	nt	13.8	-1.3	nt
COC(=O)c1ccc(NC(=O)C(=O)NCC2CCCO2)cc1 (stereo not drawn)	-6.2	45.2*	12.3	13.9	14.3
COc1ccc([C@H]2Cc3cccc(O)c3C(=O)O2)cc1O	1.8	55.1*	-12.9	15.9	40.5
COc1cc(/C=C(\C#N)C(=O)NCCc2ccccc2)cc(OC)c1O	0.2	nt	-31.1*	-2.8	-4.1
NC(=O)c1cc2ccc(O)cc2oc1=NCc1ccccc1	7.7	44.6*	-15.8	-4.0	18.3
SMILES	MLL AF4-AF9 inh	esBAF inh	Ecoli rRNA inh	Wnt act	MITF TRPM1 HTS
Cc1noc(/C=C/Nc2ccc(F)cc2F)c1[N+](=O)[O-]	3.0	nt	9.5	40.1*	46.6
COc1ccc(S(=O)(=O)Nc2ccc3c(c2)C(=O)N([C@H](C)CO)C[C@H](C)[C@H](CN(C)C(=O)Cc2ccccc2)OCCCC[C@@H](C)O3)cc1	-0.5	nt	5.1	nt	nt
CN(CC(=O)NC(=O)NCc1ccccc1)Cc1ccc(Cl)cc1	nt	nt	nt	5.6	13.0
Cc1cccc(CN2C(=O)c3ccccc3Sc3ccc(C(=O)O)cc32)c1	-3.7	9.8	-20.9*	0.8	-7.0
NC(=O)C1CCN(C(=O)COc2ccc3ccc(=O)oc3c2)CC1	-2.3	-1.4	6.9	-1.3	7.2
CC1Cc2cc(/C(O)=C3/C(=O)C(=O)N(CCCn4ccnc4)C3c3ccc([N+](=O)[O-])cc3)ccc2O1 (stereo not drawn)	13.2	-3.6	0.9	-0.7	11.3
O=C(C[C@@H]1CC[C@H]2[C@@H](COC[C@@H](O)CN2Cc2ccc(F)cc2)O1)NCc1ccccc1Cl	-0.2	0.1	-3.6	nt	nt
O=C(Nc1cccc(/C=C/c2ccccn2)c1)c1ccc(-n2cncn2)c([N+](=O)[O-])c1	3.7	44.5*	-23.2	1.7	-8.5
COc1ccc(/C=C/C(=O)NCCNC(=O)c2ccccc2)cc1OC	-0.7	12.2	-22.0*	-1.7	15.3
Cc1nc(C(=O)N2CCc3c([nH]c4ccccc34)C2c2ccccn2)cs1 (stereo not drawn)	1.8	2.1	-19.7*	-2.1	-15.3
COc1ccc(CC(C#N)(CO)c2nc3ccccc3[nH]2)cc1 (stereo not drawn)	nt	nt	nt	nt	-10.5
O=C1c2ccccc2-c2nnc(-c3ccc(O)cc3)cc21	-0.8	nt	-9.7	-1.4	19.5
COc1cc(CNC2CCCCCC2)cc(OC)c1	nt	-3.8	nt	nt	-1.6
CN1CCN(C(=O)C[C@@H]2CC[C@@H](NC(=O)c3ccc4c(c3)OCO4)[C@H](CO)O2)CC1	3.1	3.9	1.5	nt	nt
O=C(CCl)Nc1cccc(Oc2ccccc2)c1	3.8	8.1	-25.6*	-0.7	-64.9
Cc1ccc(S(=O)(=O)/N=C2\C=C(NS(=O)(=O)c3ccccc3)C(=O)c3ccccc32)cc1	-1.9	-0.6	-5.7	9.9	-27.5
COCC(=O)Nc1ccc2c(c1)[C@H]1C[C@@H](CC(=O)NCc3ccc(Cl)cc3)O[C@H](CO)[C@H]1O2	nt	-1.5	1.3	nt	nt
COCn1cnc(-c2ccccc2)c1-c1ccccc1	6.4	-11.6	-27.9*	1.8	nt
Cc1cc(NC(=O)COC(=O)c2cc([N+](=O)[O-])ccc2N2CCOCC2)ccc1Br	4.1	nt	-17.6*	-10.9	-7.0
CC(=O)Nc1sc(C)c(C)c1C(=O)OCCOc1ccccc1	-1.1	55.3*	0.8	11.1	52.4
Cc1ccccc1C(=O)NNC(=O)Cc1cccc2ccccc12	-44.1	-4.2	-40.8*	-2.2	-8.1
CC1CCCCN1C(=O)c1cc(-c2ccc(Cl)c(Cl)c2)on1 (stereo not drawn)	nt	?	nt	nt	109.4*
NC(=O)CSc1nnnn1-c1cccc(Cl)c1	3.2	nt	6.2	-5.9	-0.2
Cc1ccc(CNC(=O)CCC(=O)c2cccs2)cc1	nt	0.5	nt	nt	-6.4
CN(C(=O)c1cc2c(s1)-c1ccccc1S(=O)(=O)C2)c1ccccc1F	3.3	6.5	-12.8	10.6	-7.9
